# According to PubChem BioAssay (NCATS):
# Results filed as inconclusive are left out. A number with no mark means an inactive call. Calls follow the shape of the dose curve; as a rule, active = well fitted inhibition curve with a large enough effect; inconclusive = small, poorly fitted or top-dose-only effect; inactive = no such curve, though single readings can be large or run the other way.
# Assay: qHTS assay for measurement of the activity of small molecule inhibitors on Zika virus induced Caspase-3 activity in human iPSC derived neural progenitor cells (hNPCs) (AID 1224857); also: % of control where 0% means no effect; nearly all actives have a fitted effect of over 65% in size
# Settings: hNPCs ZIKV-induced caspase-3/7, Caspase-Glo luminescence, 6 h; series mostly up to 45.7 µM; activity change, negative = inhibition: at the top concentration
# Procedure, shortened: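 Percent inhibition of virus-induced caspase-3/7 luminescence (Caspase-Glo), scaled between uninfected cells and Zika-infected cells. hNPCs received compound 1 hr before ZIKV at 2 FFU/cell, with 6 hours infection at 37 C.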
row,SMILES,"activity change, negative = inhibition [%]"
1,NCCCCC(=O)O,33.8
2,COc1ccc(Br)cc1S(=O)(=O)NC(=O)/C=C/c1ccccc1Cc1ccc2ccccc2c1,-18.5
3,NCCCCCCCCCCN,-8.44
4,CC(C)(C=O)Cc1cc(C(C)(C)C)c(O)c(C(C)(C)C)c1,18.8
5,NC(=O)C(=O)O,6.72
6,Clc1ccc(N2CCN(Cc3cc4ccccn4n3)CC2)cc1,13.3
7,Cn1ncc(S(=O)(=O)Cc2ccccc2)c(Br)c1=O,-6.53
8,NS(=O)(=O)C#Cc1ccccc1,-4.19
9,COCCOc1cc2nc[nH]c(=O)c2cc1OCCOC,17.9
10,CC[C@H]1OC(=O)[C@H](C)C(O[C@H]2C[C@@](C)(OC)[C@@H](O)[C@H](C)O2)[C@H](C)[C@@H](OC2O[C@H](C)C[C@H](N(C)C)[C@H]2O)[C@](C)(O)C[C@@H](C)CN(C)[C@H](C)[C@@H](O)[C@]1(C)O (stereo partly drawn),-1.92
11,NS(=O)(=O)c1ccc(-n2nc(C(F)(F)F)cc2-c2ccc(Cl)cc2)cc1,25.4
12,c1ccc(CCNc2nc(-c3ccccc3)cs2)cc1,-185
13,S=C(S)OC1CC2CC1C1CCCC21 (stereo not drawn),-1.5
14,Clc1ccc(N2CCN(Cc3c[nH]c4ncccc34)CC2)cc1,0.826
15,O=C1CN(/N=C/c2ccc(-c3ccc([N+](=O)[O-])cc3)o2)C(=O)N1,-12.2
16,O=c1[nH]c2cc([N+](=O)[O-])c([N+](=O)[O-])cc2[nH]c1=O,4.93
17,CCCCC#Cc1nc(NC)c2ncn([C@@H]3O[C@H](CO)[C@@H](O)C3O)c2n1 (stereo partly drawn),5.81
18,O=C1NCc2c1c1c3ccccc3[nH]c1c1[nH]c3ccccc3c21,91.1
